Bioassay records (PubChem)
PI5P4Ka inh: inhibitors of human PI5P4K alpha; actives 1.2% (n = 330,000); AID 652105; max response, %; P48426; PI5P4Kalpha enzyme, ADP-Glo luminescence, 60 min; active compounds read low; active = max response of -50% or lower; inconclusive = between -30% and -50%; inactive = -30% or higher; also: value at the top dose of about 77 µM
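Reactions run in 0.038 M HEPES pH 7.4, 0.28 mM EGTA, 0.1% CHAPS and 5% DMSO, with PI5P4Kalpha, substrate, compound and 5 microM ATP final, one hour at room temperature. Readout is ADP-Glo luminescence.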
G9a block: blocks human histone lysine methyltransferase G9a | G9a H3K9 monomethylation, AlphaScreen, 2 h | Potency, µM (highest dose often 102 µM), hits mostly inhibitors | actives 8.8% (n = 350,000); also: nearly all actives have a fitted effect of over 75% in size
Target sequence (Q96KQ7 913-1193 limits assumed): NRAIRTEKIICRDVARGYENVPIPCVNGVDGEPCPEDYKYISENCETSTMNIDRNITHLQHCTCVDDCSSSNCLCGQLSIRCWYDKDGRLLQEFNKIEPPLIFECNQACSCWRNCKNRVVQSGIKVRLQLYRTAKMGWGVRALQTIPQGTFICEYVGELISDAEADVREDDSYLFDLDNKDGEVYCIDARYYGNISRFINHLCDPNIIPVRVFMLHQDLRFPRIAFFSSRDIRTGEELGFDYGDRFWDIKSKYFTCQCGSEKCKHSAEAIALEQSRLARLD
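Methyltransferase reactions run at room temperature for 2 h (20 nM enzyme, 500 nM biotin-H3K9 peptide, 20 uM SAM) after a 15 min compound preincubation; product detected by AlphaScreen beads and anti-H3K9me1 antibody.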
PLK1 PBD inh: inhibitors of human PLK1 polo-box domain binding. P53350. Plk1 PBD binding of FITC phosphopeptide, fluorescence polarization. Potency, µM, hits mostly inhibitors. actives 2.8% (n = 360,000); also: series mostly up to about 57 µM; nearly all actives have a fitted effect of over 65% in size
HP1b chromo inh: inhibitors of HP1-beta chromodomain binding to methylated histone tails | AlphaScreen HP1-beta / biotin-H3K9me3 peptide binding | actives 0.56% (n = 390,000) | Potency, µM (doses to about 114 µM), actives largely listed as inhibitors | AID 540317 | P83916; also: nearly all actives have a fitted effect of over 70% in size
Target sequence (P83916 whole entry, looked up): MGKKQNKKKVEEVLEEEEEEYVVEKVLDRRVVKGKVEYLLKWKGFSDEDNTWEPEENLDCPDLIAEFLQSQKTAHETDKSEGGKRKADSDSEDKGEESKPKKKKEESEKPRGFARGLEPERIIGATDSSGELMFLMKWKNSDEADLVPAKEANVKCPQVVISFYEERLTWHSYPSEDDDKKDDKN
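Compound inhibition of the preformed complex between 50 nM HP1-beta and 50 nM biotinylated H3K9me3 peptide was read by AlphaScreen. Buffer was PBS pH 7.4 with 0.01% Tween-20. Incubations ran 30 min at room temperature, with 10 ug/mL donor/acceptor beads.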
BAZ2B inh: blocks human BAZ2B. AID 504333. Potency, µM (series often up to 114 µM), usual class: inhibitors. Q9UIF8. actives 4.4% (n = 360,000). AlphaScreen BAZ2B-H3K14Ac peptide displacement; also: nearly all actives have a fitted effect of over 60% in size
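Inhibition is scored as reduced AlphaScreen emission. The BAZ2B/b-H3(5-23)K14Ac complex (50 nM each) in PBS pH 7.4, 0.01% Tween-20 meets compound (up to 110 uM) for 30 min at RT before bead addition.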
JMJD2A Tudor inh: blocks the human JMJD2A Tudor domain; actives 4.4% (n = 390,000); O75164; AlphaScreen JMJD2A-Tudor / H3K4me3 peptide binding; Potency, µM (titrated, usually from 114 µM), most hits filed as inhibitors; also: nearly all actives have a fitted effect of over 50% in size
Each line names hits and unclear results; the compound was inactive in the other large screens. Hits are enriched below; roughly 12% of the tested compounds scored in any of these assays. Unless noted, calls follow the shape of the dose curve; as a rule, active = well fitted curve in the direction sought with a large enough effect; inconclusive = small, poorly fitted or top-dose-only effect, or another doubt; inactive = no such curve, though single readings can be large; an effect the other way counts as inactive or inconclusive.

COc1ccc(-c2noc(N3CCN(c4ccc(C)cc4)C(C)C3)n2)cc1OC (stereo not drawn)	none (no result: PI5P4Ka inh, PLK1 PBD inh)
O=C(Nc1ccc(S(=O)(=O)Nc2ncccn2)cc1)c1ccccc1Br	none
NC(=O)c1c(NC(=O)c2cnccn2)sc2c1CCCC2	G9a block 8.91µM
CCc1cc2c(cc3c(=O)n(CC(=O)NC4CCC(C)CC4)ncn32)s1 (stereo not drawn)	none (no result: PI5P4Ka inh, PLK1 PBD inh)
COc1ccccc1N1CCN(C(=O)c2ccccc2SCC(=O)NCc2ccco2)CC1	G9a block 50.1µM
O=C(COc1cccc([N+](=O)[O-])c1)N/N=C/c1ccco1	PI5P4Ka inh inconclusive, G9a block inconclusive, BAZ2B inh inconclusive, JMJD2A Tudor inh inconclusive
N#Cc1c(NC(=O)/C=C/C(=O)O)sc2c1CCN(Cc1ccccc1)C2	PI5P4Ka inh inconclusive, G9a block inconclusive, BAZ2B inh 50.1µM, JMJD2A Tudor inh inconclusive
Cc1nn(C)c(N)c1[N+](=O)[O-]	none (no result: G9a block)
CCc1ccc(Nc2n[n+](-c3ccccc3)c(-c3ccc(C(=O)O)cc3)s2)cc1	G9a block 32µM, BAZ2B inh 35µM, JMJD2A Tudor inh 79µM
CC(=O)c1cccc(Nc2nc(-c3sc(N)nc3C)cs2)c1	PI5P4Ka inh inconclusive, G9a block 79µM, PLK1 PBD inh 21µM, HP1b chromo inh inconclusive, BAZ2B inh 35µM, JMJD2A Tudor inh inconclusive
CCc1ccccc1NC(=O)c1cc(C)no1	none
COc1ccc(NC(=O)CN2CCN(CC(=O)Nc3ccccc3Cl)CC2)c(OC)c1	G9a block 45µM (no result: PI5P4Ka inh)
CCOc1ccccc1-c1nnc2n1N=C(c1cc(OC)cc(OC)c1)CS2	none (no result: PI5P4Ka inh, G9a block, PLK1 PBD inh, HP1b chromo inh, BAZ2B inh)
O=C(COC(=O)c1cccc(C(=O)OCC(=O)NC2CCCCC2)n1)NC1CCCCC1	G9a block 50µM, JMJD2A Tudor inh inconclusive
COc1ccc(-c2nc3ccc(Cl)cn3c2Cc2ccc(C)cc2)cc1OC	none (no result: G9a block, HP1b chromo inh, BAZ2B inh, JMJD2A Tudor inh)
Cc1ccc2[nH]c(=O)c(C(c3nnnn3C3CCCC3)N(Cc3cccnc3)Cc3ccco3)cc2c1 (stereo not drawn)	JMJD2A Tudor inh inconclusive
Cc1cc(C)c(S(=O)(=O)/N=C2\C=C(NS(=O)(=O)c3ccccc3)C(=O)c3ccccc32)c(C)c1	G9a block 6.3µM, PLK1 PBD inh 24µM, HP1b chromo inh inconclusive, BAZ2B inh 5.6µM, JMJD2A Tudor inh 13µM
O=C(NC(=O)c1ccc(F)cc1F)Nc1ccc(Cl)cc1	G9a block 45µM
Cc1nnc(SCC(=O)NN2C(=O)NC3(CCCCC3)C2=O)s1	none
CCCN1CCN(CCCNC(=O)c2ccc3c(c2)NC(=O)c2ccccc2S3)CC1	none
C=CCn1c(OCc2ccccc2)n[nH]c1=S	G9a block 8.9µM, HP1b chromo inh inconclusive, JMJD2A Tudor inh 3.2µM
Cc1ccc(CNC(=O)C2CCCN(c3nn4cc(-c5ccc(C)cc5)nc4s3)C2)cc1 (stereo not drawn)	JMJD2A Tudor inh inconclusive (no result: PI5P4Ka inh, PLK1 PBD inh)
O=S(=O)(NC1CC1)c1ccc(Br)cc1N1CCC[C@H]1CO	none (no result: G9a block, BAZ2B inh)
Cn1c(-c2ccccc2)c(/C=N/NC(=O)c2ccc(O)cc2)c2ccccc21	PI5P4Ka inh -95
Nn1c(COc2cccc(Cl)c2)nc2ccccc2c1=O	none
Cc1ccc(C(=O)OCc2cc(=O)n3nc(-c4cccs4)sc3n2)cc1	none (no result: PI5P4Ka inh, PLK1 PBD inh)
C[C@H](NC(=O)C1CC(=O)N(c2ccc(F)cc2)C1)C(=O)N1CCCCC1 (stereo partly drawn)	PLK1 PBD inh 24µM, JMJD2A Tudor inh inconclusive
Oc1ccc2ccccc2c1CNc1ccc2ccccc2c1	HP1b chromo inh inconclusive, JMJD2A Tudor inh 31.6µM (no result: G9a block, BAZ2B inh)
O=C(Nc1ccccc1C(=O)NC(Cc1ccccc1)C(=O)O)c1ccco1 (stereo not drawn)	none
CCc1nnc(SCc2nc(-c3ccc(OC)cc3)oc2C)c2cc3sccc3n12	none (no result: PI5P4Ka inh, PLK1 PBD inh)
CN1N/C(=C\c2ccccc2)N=C2C(=O)N(C)C(=O)N=C21	none (no result: PI5P4Ka inh, G9a block, PLK1 PBD inh, BAZ2B inh)
CCOc1cc(/C=C2\CCCC(C(=O)C(F)(F)F)=C2O)ccc1O	G9a block 20µM
N#Cc1c(NC(=O)c2cnn3cccnc23)sc2c1CCCC2	G9a block 39.8µM, PLK1 PBD inh 23.8µM
CCCCN(CC)CCNC(=O)c1cc2c(=O)oc3ccc(C)cc3c2s1	none (no result: PI5P4Ka inh, PLK1 PBD inh)
COc1ccc(Cl)cc1NC(=O)NC(C)C	G9a block inconclusive
Cc1ccc(NC(=O)C2CCCO2)c(Br)c1 (stereo not drawn)	none (no result: G9a block, BAZ2B inh)
NC[C@@H]1O[C@@H](O[C@H]2[C@H](O)[C@@H](O[C@@H]3O[C@@H](CO)[C@H](O)[C@@H](N)[C@@H]3O)[C@H](N)C[C@@H]2N)[C@@H](O)[C@H](O)[C@H]1O	none (no result: PI5P4Ka inh, PLK1 PBD inh, HP1b chromo inh, BAZ2B inh, JMJD2A Tudor inh)
COc1ccccc1C1(CC(=O)N2CCOCC2)CCOC(C(C)C)C1 (stereo not drawn)	G9a block 50µM, PLK1 PBD inh inconclusive, BAZ2B inh inconclusive
CC(C)c1ccc(NC(=O)c2cc3c(s2)-c2ccccc2SC3)cc1	none (no result: PI5P4Ka inh, PLK1 PBD inh)
CCCCNC(=O)c1sc(=S)n2c1[nH]c(=O)c1ccc(C(=O)NCCc3ccc(OC)c(OC)c3)cc12	G9a block 25µM, PLK1 PBD inh inconclusive, BAZ2B inh inconclusive
Cc1ccc(C(=O)CC2(O)C(=O)Nc3ccccc32)s1 (stereo not drawn)	PI5P4Ka inh -55
